PMC4552634, “A New Set of Chemical Starting Points with Plasmodium falciparum Transmission-Blocking Potential for Antimalarial Drug Discovery” (PLoS ONE, 2015)
Screen size: about 13,000 compounds; about 3,200 (25%) showed an effect of 50% or more. The list shows a part of the results.

test system: P. falciparum stage V gametocytes; set-up: BacTiter-Glo ATP luminescence viability of purified stage V gametocytes in 384-well plates, per cent inhibition versus DMSO; settings: 48 h, 5 µM; inhibitor

First: O=C(O)C(F)(F)F.c1cc(CN2CCN(c3ccncc3)CC2)cc(-c2ccc(-c3nc4ccccc4[nH]3)s2)c1 [TCMDC-132909]
Second: O=C(Nc1cccc(CN2CCCN(Cc3ncc[nH]3)CC2)c1)c1ccc(-c2ccccc2)cc1 [TCMDC-141849]
The “% Inhibition” value of the first is lower: 11.83% for the first, 12.11% for the second.

First: COc1ccc2nccc([C@@H](O)CN3CCC(NCc4cc5cc(C)ccc5s4)CC3)c2c1 [TCMDC-140682]
Second: COc1cc2nc(NCCCN3CCCCC3)nc(NCc3ccccc3)c2cc1OC [TCMDC-132012]
The “% Inhibition” value of the first is lower: 12.73% for the first, 112.9% for the second.

First: CN(C)CCCn1cncc1-c1ccc2ncnc(Nc3ccc4c(cnn4Cc4ccccc4)c3)c2c1 [TCMDC-138087]
Second: COc1cc2nc(NCCc3cccc(Cl)c3)nc(NCc3ccccc3)c2cc1OC [TCMDC-135266]
The “% Inhibition” value of the first is lower: -19.79% for the first, 90.56% for the second.

Going from `CN(C)CCc1coc2ccc(C(=O)Nc3ccc(-c4ccc(O)cc4)cc3)cc12` [TCMDC-132005] to `N#Cc1ccc(CN2CCCN(c3ccc(NC(=O)c4ccc(F)cc4)cc3)CC2)cc1` [TCMDC-134984], the “% Inhibition” value rises from -54.25% to -24.83%.

Compared with `COc1cc2nc(NCCc3ccccc3)nc(NCc3cnn(C)c3C)c2cc1OC` [TCMDC-135459], `COc1cccc(CCNc2nc(NCc3ccccc3)c3cc(OC)c(OC)cc3n2)c1` [TCMDC-135267] is lower in “% Inhibition” value: 100.1% for the first, 71.62% for the second.

Compared with `c1ccc(CNc2nc(NCCN3CCCCC3)nc3ccccc23)cc1` [TCMDC-137554], `COc1cc2nc(N[C@@H](CO)c3ccccc3)nc(NCc3ccccc3)c2cc1OC` [TCMDC-132024] is lower in “% Inhibition” value: 18.64% for the first, 6.921% for the second.

First: Cc1ccccc1C1CCN(C2CCC(NC(=O)/C=C/c3c[nH]c4ccccc34)CC2)CC1 (centres unmarked) [TCMDC-134103]
Second: CC1(C)CCCN(C(=O)Cc2ccc3c(c2)CCCC3)C1CN1CC=CC1 (centres unmarked) [TCMDC-131637]
The “% Inhibition” value of the first is lower: -47.56% for the first, 3.216% for the second.

Going from `O=C(O)CCSc1ncnc2nc[nH]c12` [TCMDC-125870] to `NC(N)=Nc1ccc(CCc2ccc(N=C(N)N)cc2)cc1` [TCMDC-137701], the “% Inhibition” value falls from -3.326% to -9.941%.

Going from `C=Cc1sc(CNCCCNc2cc(=O)c3ccccc3[nH]2)c(C)c1Br` [TCMDC-141064] to `COc1ccc(CCNc2nc(NCc3ccccc3)c3cc(OC)c(OC)cc3n2)cc1OC` [TCMDC-132017], the “% Inhibition” value rises from -9.308% to 95.97%.

Compared with `COc1ccc(CNc2nc(NCc3ccccc3)c3cc(OC)c(OC)cc3n2)cc1OC` [TCMDC-131893], `COc1ccc2ccccc2c1CON1C(N)=NC(N)=NC1(C)C` [TCMDC-131789] is lower in “% Inhibition” value: 102.4% for the first, 14.14% for the second.
